Measurements reported in the supplement of paper PMC8699584.
Where “and” joins values, the source holds several entries; their conditions need not be identical. Identical values can stand only once. Counter-ions that a name gives are not always drawn. ± gives the standard deviation of the averaged measurements.

Columns and labels:
Molm13 = test: cell viability relative to DMSO control (bortezomib = 0%); higher = less growth inhibition; details: 10 nM; 72 h
How it was run: (§1)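 In duplicate runs, a library of 679 approved and investigational compounds in 384-well plates received acute myeloid leukemia cells at 1000 cells per well in 50 µL, with each compound at a single 10 nM dose for 72 h. CellTiter-Glo luminescence, read on an EnVision reader, served as the viability measure. Each plate was normalized by linear regression between DMSO-treated cells (100%) and positive-control-treated cells (0%).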

Mv4-11 = test: as above; details: 10 nM; 72 h
How it was run: as §1

SMILES	cell viability (Molm13)	cell viability (Mv4-11)
COc1cc(CCc2cc(NC(=O)c3ccc(N4CC(C)NC(C)C4)cc3)n[nH]2)cc(OC)c1 (stereo unspecified)	102 ± 17%	99.5 ± 2%
CNC(=O)c1ccc(Nc2ncc(C(F)(F)F)c(NCc3nccnc3N(C)S(C)(=O)=O)n2)cc1	90.2 ± 16%	99.5 ± 3.4%
Oc1cccc(-c2nc(N3CCOCC3)c3oc4ncccc4c3n2)c1	94.1 ± 2.2%	104 ± 8.7%
CNC(=O)c1cc(Oc2ccc(NC(=O)Nc3ccc(Cl)c(C(F)(F)F)c3)c(F)c2)ccn1 [Regorafenib (BAY 73-4506)]	101 ± 7.3%	110.3 ± 0.69%
CNS(=O)(=O)C[C@H]1CC[C@H](N(C)c2[nH]cnc3nccc2-3)CC1 [Oclacitinib]	96.5 ± 22%	107 ± 18%
Cc1cccc(/C=N/Nc2cc(N3CCOCC3)n3nc(-c4ccncc4)cc3n2)c1	95.5 ± 11%	122 ± 4.4%
O=C(Nc1ccc(OC(F)(F)F)cc1)c1sccc1NCc1ccnc2ccccc12	111 ± 3.1%	109 ± 6%
C[N+](C)(C)CC(=O)O [Betaine hydrochloride]	86.4 ± 9.4%	101 ± 9.6%
C[C@@H]1CCN(C(=O)CC#N)C[C@@H]1N(C)c1ncnc2[nH]ccc12	109% and 101%	99.7% and 105%
COc1cc2c(Oc3ccc(NC(=O)C4(C(=O)Nc5ccc(F)cc5)CC4)cc3F)ccnc2cc1OCCCN1CCOCC1	14.3 ± 2.5%	15.8 ± 33%
CC(C)c1ccc2c(c1)CC[C@@H]1[C@@](C)(CN)CCC[C@@]21C [Leelamine (hydrochloride)]	101.6 ± 0.018%	96.46 ± 0.32%
O=C1Cc2c([nH]c3ccc(Br)cc23)-c2ccccc2N1 [Kenpaullone]	88 ± 2.5%	111 ± 5.9%
Cc1cn(-c2cc(NC(=O)c3ccc(C)c(Nc4nccc(-c5cccnc5)n4)c3)cc(C(F)(F)F)c2)cn1 [Nilotinib]	124 ± 9.8%	108 ± 16%
